Results reported in PubChem BioAssay (EPA / NIEHS).
Calls of active or inactive are those of the source. How the source made its calls: active means hit-call score of the fitted dose curve at least 0.9, where 1 is the maximum; inactive means score below 0.9.

Legend:
Conditions in all cases: mRNA level, 48 h; actives raise or lower the signal
[1] = read-out: growth arrest and DNA damage 45 (GADD45G), GADD45G (gene 10912); experiment: LTEA_HepaRG_GADD45G: Life Technologies and Expression Analysis (LTEA) Assay for growth arrest and DNA damage 45 (GADD45G) using HepaRG (AID 2283499)
Method in brief: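 Human hepatic HepaRG line treated 48 h with chemicals (eight concentrations, half-log steps from 100 uM); transcript induction or repression of GADD45G scored by qRT-PCR versus DMSO vehicle.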

[2] = read-out: Glutamate-cysteine ligase regulatory (GCLM), GCLM (gene 2730); experiment: LTEA_HepaRG_GCLM: Life Technologies and Expression Analysis (LTEA) Assay for Glutamate-cysteine ligase regulatory (GCLM) using HepaRG (AID 2283500)
Method in brief: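 In this multiplexed HepaRG gene-expression assay, GCLM mRNA change after 48 h treatment (8 concentrations, max 100 uM) was scored against DMSO by bidirectional curve fitting.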

[3] = read-out: Glutathione S-transferase M3 (GSTM3), GSTM3 (gene 2947); experiment: LTEA_HepaRG_GSTM3: Life Technologies and Expression Analysis (LTEA) Assay for Glutathione S-transferase M3 (GSTM3) using HepaRG (AID 2283501)
Method in brief: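 Changes in GSTM3 expression, an oxidative-stress marker, were scored by bidirectional curve fitting against 0.5% DMSO vehicle. Human HepaRG cultures received chemicals for 48 h in duplicate, highest concentration 100 uM with half-log dilutions.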

[4] = read-out: Heat shock 70 kDa protein 1 (HSPA1A), gene 3303; experiment: LTEA_HepaRG_HSPA1A: Life Technologies and Expression Analysis (LTEA) Assay for Heat shock 70 kDa protein 1 (HSPA1A) using HepaRG (AID 2283502)
Method in brief: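 An oxidative-stress marker readout: HepaRG cells treated 48 h in duplicate with an eight-point series (highest 100 uM) had HSPA1A mRNA quantified by TaqMan qRT-PCR. Activity was fitted in both directions using 0.5% DMSO as baseline.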

[5] = read-out: Hypoxia-inducible factor 1-alpha (Homo sapiens) (UniProt Q16665); experiment: LTEA_HepaRG_HIF1A: Life Technologies and Expression Analysis (LTEA) Assay for Hypoxia-inducible factor 1 (HIF1A) Trancription factor using HepaRG (AID 2283503);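 further: HIF1A transcript by TaqMan qRT-PCR normalized to ACTB GAPDH and POLR2A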
Method in brief: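 Gain- or loss-of-signal HIF1A mRNA changes are fitted against a DMSO baseline. HepaRG cultures receive eight concentrations, highest 100 uM, for 48 h in serum-free induction medium with 0.5% DMSO.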

[6] = read-out: 3-Hydroxy-3-Methylglutaryl-CoA Synthase 2 (HMGCS2), HMGCS2 (gene 3158); experiment: LTEA_HepaRG_HMGCS2: Life Technologies and Expression Analysis (LTEA) Assay for 3-Hydroxy-3-Methylglutaryl-CoA Synthase 2 (HMGCS2) using HepaRG (AID 2283504)
Method in brief: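 Expression of HMGCS2 in human HepaRG liver cells is measured by qRT-PCR 48 h after dosing (highest 100 uM, half-log series, 0.5% DMSO). Values come from bidirectional concentration-response fitting with DMSO as baseline.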

HGF (gene 3082) = experiment: LTEA_HepaRG_HGF: Life Technologies and Expression Analysis (LTEA) Assay for Hepatocyte Growth Facto (HGF) using HepaRG (AID 2283505)
Method in brief: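 Gain or loss of HGF mRNA in human HepaRG liver cells after 48 h chemical exposure; eight concentrations up to 100 uM with 0.5% DMSO vehicle, quantified by TaqMan qRT-PCR.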

[7] = read-out: Insulin Like Growth Factor 1 (IGF1), IGF1 (gene 3479); experiment: LTEA_HepaRG_IGF1: Life Technologies and Expression Analysis (LTEA) Assay for Insulin Like Growth Factor 1 (IGF1) using HepaRG (AID 2283506)
Method in brief: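 Endpoint: IGF1 mRNA change by qRT-PCR, housekeeping-normalized, fitted bidirectionally relative to 0.5% DMSO vehicle. Human HepaRG cells were treated 48 h in serum-free induction medium, eight half-log concentrations topping at 100 uM.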

[8] = read-out: Intercellular Adhesion Molecule 1 (ICAM1), ICAM1 (gene 3383); experiment: LTEA_HepaRG_ICAM1: Life Technologies and Expression Analysis (LTEA) Assay for Intercellular Adhesion Molecule 1 (ICAM1) using HepaRG (AID 2283507)
Method in brief: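 Gain or loss of transcript in HepaRG hepatic cells is quantified by qRT-PCR after 48 h chemical exposure (up to 100 uM, half-log steps), with DMSO as baseline.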

[9] = read-out: Insulin-like growth factor-binding protein 1 (IGFBP1), IGFBP1 (gene 3484); experiment: LTEA_HepaRG_IGFBP1: Life Technologies and Expression Analysis (LTEA) Assay for Insulin-like growth factor-binding protein 1 (IGFBP1) using HepaRG (AID 2283508)
Method in brief: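 mRNA induction or loss was quantified by qRT-PCR after 48 h chemical exposure of human HepaRG cells, with 0.5% DMSO as vehicle and baseline. Concentration-response over eight points up to 100 uM.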

[10] = read-out: Interleukin 6 (IL6), IL6 (gene 3569); experiment: LTEA_HepaRG_IL6: Life Technologies and Expression Analysis (LTEA) Assay for Interleukin 6 (IL6) using HepaRG (AID 2283509)
Method in brief: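 qRT-PCR read-out of IL6 transcript, normalized to three housekeeping genes, after 48 h chemical exposure of HepaRG cells; 8-point half-log series, top 100 uM, 0.5% DMSO vehicle. Bidirectional curve fitting against DMSO baseline.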

[11] = read-out: Interleukin 6 Receptor (IL6R), IL6R (gene 3570); experiment: LTEA_HepaRG_IL6R: Life Technologies and Expression Analysis (LTEA) Assay for Interleukin 6 Receptor (IL6R) using HepaRG (AID 2283510);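 on AC50: differentiated human HepaRG liver cells in serum-free induction medium; TaqMan qRT-PCR signal normalized to ACTB GAPDH and POLR2A housekeeping genes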
Method in brief: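 In this HepaRG screen, test chemicals act on cells for 48 h at up to 100 uM (eight half-log points, duplicate wells). IL6R expression is quantified by qRT-PCR after normalization to ACTB, GAPDH and POLR2A, with DMSO as baseline.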

[12] = read-out: Potassium channel subfamily K member 1 (KCNK1), KCNK1 (gene 3775); experiment: LTEA_HepaRG_KCNK1: Life Technologies and Expression Analysis (LTEA) Assay for Potassium channel subfamily K member 1 (KCNK1) using HepaRG (AID 2283511)
Method in brief: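 HepaRG, 48 h exposure, 8-pt half-log series top 100 uM, 0.5% DMSO vehicle, duplicates. Readout: KCNK1 transcript by qRT-PCR (Fluidigm array), housekeeping-normalized; bidirectional curve fit relative to DMSO baseline.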

[13] = read-out: Keratin 19 (KRT19), KRT19 (gene 3880); experiment: LTEA_HepaRG_KRT19: Life Technologies and Expression Analysis (LTEA) Assay for Keratin 19 (KRT19) using HepaRG (AID 2283512)
Method in brief: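 Gene-expression endpoint in the human liver line HepaRG after 48 h exposure to up to 100 uM test chemical with 0.5% DMSO vehicle; KRT19 mRNA by qRT-PCR, analyzed bidirectionally versus DMSO.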

[14] = read-out: JUN Transcription Factor, JUN (gene 3725); experiment: LTEA_HepaRG_JUN: Life Technologies and Expression Analysis (LTEA) Assay for JUN Transcription Factor using HepaRG (AID 2283513)
Method in brief: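 Gene-expression endpoint: JUN mRNA (qRT-PCR, normalized to three reference genes) in HepaRG cultures treated 48 h with chemicals, duplicate wells, 100 uM maximum with half-log dilutions; bidirectional fitting relative to 0.5% DMSO.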

[15] = read-out: Lipase C (LIPC), LIPC (gene 3990); experiment: LTEA_HepaRG_LIPC: Life Technologies and Expression Analysis (LTEA) Assay for Lipase C (LIPC) using HepaRG (AID 2283514)
Method in brief: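 HepaRG, 48 h exposure, 8-pt half-log series from 100 uM in 0.5% DMSO, duplicates. Readout: LIPC mRNA by Fluidigm qRT-PCR, housekeeping-normalized (ACTB/GAPDH/POLR2A). Gain or loss fitted bidirectionally against DMSO baseline.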

[16] = read-out: Lipoprotein lipase (LPL), LPL (gene 4023); experiment: LTEA_HepaRG_LPL: Life Technologies and Expression Analysis (LTEA) Assay for Lipoprotein lipase (LPL) using HepaRG (AID 2283515)
Method in brief: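 HepaRG, 48 h exposure, 8-pt half-log dilutions from 100 uM, 0.5% DMSO vehicle, duplicates; qRT-PCR (Fluidigm array) of LPL mRNA vs housekeeping genes; bidirectional curve fit relative to DMSO baseline.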

[17] = read-out: MicroRNA 122 (MIR122), gene 406906; experiment: LTEA_HepaRG_MIR122: Life Technologies and Expression Analysis (LTEA) Assay for MicroRNA 122 (MIR122) using HepaRG (AID 2283516); further: the transcript read is the microRNA miR-122
Method in brief: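 Changes in transcript abundance, up or down relative to 0.5% DMSO vehicle, were scored after 48 h chemical treatment of HepaRG cells (maximum 100 uM). Quantification used TaqMan qRT-PCR normalized to housekeeping genes.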

[18] = read-out: matrix metalloproteinase-10 (MMP10), MMP10 (gene 4319); experiment: LTEA_HepaRG_MMP10: Life Technologies and Expression Analysis (LTEA) Assay for matrix metalloproteinase-10 (MMP10) using HepaRG (AID 2283517)
Method in brief: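 Transcript levels come from Fluidigm qRT-PCR normalized to three housekeeping genes, with curves fitted bidirectionally against 0.5% DMSO. Human HepaRG cells were dosed for 48 hours at concentrations up to 100 uM.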

[19] = read-out: Glutamate-cysteine ligase catalytic (GCLC), GCLC (gene 2729); experiment: LTEA_HepaRG_GCLC: Life Technologies and Expression Analysis (LTEA) Assay for Glutamate-cysteine ligase catalytic (GCLC) using HepaRG (AID 2283498)
Method in brief: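 HepaRG, 48 h exposure, 8-pt half-log series from 100 uM, 0.5% DMSO vehicle; TaqMan qRT-PCR for GCLC mRNA, housekeeping-normalized; bidirectional curve fit vs DMSO baseline.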

Measured: AC50

Chain of Hypoxia-inducible factor 1-alpha (Homo sapiens) (Q16665 whole entry, looked up): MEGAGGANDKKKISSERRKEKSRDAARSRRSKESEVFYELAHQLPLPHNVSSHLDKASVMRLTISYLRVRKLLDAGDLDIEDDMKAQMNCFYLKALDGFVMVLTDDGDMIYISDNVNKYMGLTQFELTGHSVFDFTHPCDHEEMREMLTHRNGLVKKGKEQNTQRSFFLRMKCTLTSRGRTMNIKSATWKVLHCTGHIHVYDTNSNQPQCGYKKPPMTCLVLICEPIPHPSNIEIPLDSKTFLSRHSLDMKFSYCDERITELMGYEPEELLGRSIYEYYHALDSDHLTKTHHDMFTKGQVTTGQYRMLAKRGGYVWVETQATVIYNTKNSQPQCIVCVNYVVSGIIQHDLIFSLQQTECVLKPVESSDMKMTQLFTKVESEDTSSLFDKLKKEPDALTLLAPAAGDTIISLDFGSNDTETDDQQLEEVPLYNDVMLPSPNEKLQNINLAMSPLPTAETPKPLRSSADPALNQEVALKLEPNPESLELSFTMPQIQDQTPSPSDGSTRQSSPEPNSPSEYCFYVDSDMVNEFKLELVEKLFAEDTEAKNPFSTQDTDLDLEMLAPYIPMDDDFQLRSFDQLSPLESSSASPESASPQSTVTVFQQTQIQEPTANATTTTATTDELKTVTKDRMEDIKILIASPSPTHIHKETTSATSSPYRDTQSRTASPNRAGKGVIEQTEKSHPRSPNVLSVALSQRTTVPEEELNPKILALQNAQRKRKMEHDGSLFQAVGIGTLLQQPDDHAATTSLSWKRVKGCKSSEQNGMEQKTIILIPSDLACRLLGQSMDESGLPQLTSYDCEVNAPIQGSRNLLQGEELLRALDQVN

CCOC(=O)COc1cc(-n2ncc(C(F)(F)F)c(C)c2=O)c(F)cc1Cl
not listed: [19]
inactive: all other assays above

CCSC(=O)N(CC(C)C)CC(C)C
not listed: [19]
inactive: all other assays above

C[C@]12CC[C@@H]3c4ccc(O)cc4C[C@@H](CCCCCCCCCS(=O)CCCC(F)(F)C(F)(F)F)[C@H]3[C@@H]1CC[C@@H]2O (some centres not stated)
active: [1] 13 µM | [2] 0.0464 µM | [3] 29.8 µM | [6] 33.6 µM | HGF (gene 3082) 0.0444 µM | [8] 0.0415 µM | [9] 22.3 µM | [10] 13.9 µM | [11] 24.3 µM | [12] 0.0883 µM | [14] 0.0859 µM | [15] 50 µM | [17] 28.7 µM | [18] 0.116 µM
inactive: [4] | [5] | [7] | [13] | [16]

N[C@@H](Cc1cc(I)c(Oc2ccc(O)c(I)c2)c(I)c1)C(=O)O
active: [19] 40 µM | [3] 0.613 µM | [5] 0.00253 µM | [6] 0.00253 µM | [8] 40 µM | [11] 40 µM | [13] 0.0152 µM | [15] 72.3 µM | [16] 0.00787 µM
inactive: all other assays above

O=C(O)c1ccccc1
inactive: all assays above

N#CSCSc1nc2ccccc2s1
active: [7] 77.2 µM | [11] 84 µM | [17] 69.3 µM
inactive: all other assays above
